# RORg inh: ROR gamma (mouse) transcription inhibition; P51450; Drosophila S2 Gal4-RORgamma UAS-luciferase reporter, 20 h; Potency, µM (series often up to 53.6 µM), usual class: inhibitors; 310,000 compounds, 5.4% hits; AID 2551; further: nearly all actives have a fitted effect of over 60% in size
#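 Luciferase reporter read in Schneider cells carrying Gal4-RORγ (mouse) and UAS-Photinus luciferase; cells given compound 1 h before 700 uM copper sulfate induction, then incubated 20 h at ambient temperature.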
# CtBP-E1A blk: blocks the CtBP interaction with E1A. AlphaScreen GST-E1A/His-CtBP binding, 1536-well; active compounds read low. 340,000 compounds, 0.49% hits. activity change, % (concentration not given with the values). AID 651724; in the data active means activity change below about -65%; inconclusive means mostly about -30% to -63%
#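 AlphaScreen with 125 nM GST-E1A and 125 nM His-CtBP (5X stocks) in Tris pH 8.0, 300 mM NaCl, BSA, Tween 20, TCEP. Compounds preincubated 2 h at 37 deg C, then glutathione donor/nickel acceptor beads added for 1 h at 37 deg C in dark.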
# p53 reactivation: restores transcriptional activity of mutant p53; H1299 p53-A138V BP100-luciferase reporter, luminescence, 24 h; Potency, µM (highest dose often 92.2 µM), most hits filed as activators; 320,000 compounds, 0.063% hits; AID 504706; further: nearly all actives have a fitted effect of over 45% in size
#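 H1299 (p53-null), stable ts p53-A138V + BP100-Luc; 1000 cells/well, Opti-MEM/10% FBS; cpd 4 pt, 1:5; 24 h, 37 deg C, 5% CO2; detection reagent 10 min RT; luminescence.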
# Six1-Eya2 blk: blocks human Six1 binding to Eya2; AlphaScreen GST-Six1/His-Eya2 binding, biochemical; active compounds read low; activity change, % (no concentration beside the values); 360,000 compounds, 0.56% hits; Q15475+O00167; AID 651725; in the data active means activity change below about -65%; inconclusive means mostly about -30% to -63%
#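 GST-Six1 + His-Eya2 (5X stock: 250/500 nM); Tris pH 8.0, 300 mM NaCl, 0.05% BSA, 0.02% Tween 20; GSH donor/Ni acceptor beads; 1 h 37 °C dark; AlphaScreen readout.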
# VP16 counter: counter-screen for ROR gamma inhibitors: Gal4-VP16 reporter | Drosophila S2 Gal4-VP16 UAS-luciferase, luminescence, 20 h | Potency, µM (titrated, usually from 53.6 µM), actives largely listed as inhibitors | 310,000 compounds, 3.5% hits;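 further: Gal4-VP16 expression switched on by copper sulfate through the metallothionein promoter; nearly all actives have a fitted effect of over 50% in size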
# Hits are given with their value; 0 = inactive; ? = inconclusive; - = not tested or not shown; [ ] = dose if it differs, or a comment. Compounds with a hit are over-represented: about 5.4% of the library has one in this group of screens. Unless noted, the call rests on the fitted dose curve; in most records, active means well fitted curve in the direction sought with a large enough effect; inconclusive means small, poorly fitted or top-dose-only effect, or another doubt; inactive means no such curve, though single readings can be large; an effect the other way counts as inactive or inconclusive.
SMILES,RORg inh,CtBP-E1A blk,p53 reactivation,Six1-Eya2 blk,VP16 counter
C(=N\Nc1nc2ccccc2[nH]1)/c1ccc2c(c1)OCO2,13µM,0,0,0,?
O=c1c2cc(N3CCOCC3)ccc2[nH]c(=S)n1CCCN1CCCC1,0,0,0,0,0
CCOC(=O)C(NCc1ccc2c(c1)OCO2)(NC(=O)c1ccccc1)C(F)(F)F (stereo unspecified),0,0,0,0,0
Cc1ccc(N2C(=O)c3ccc(C(=O)N4CCN(c5cccc(C)c5C)CC4)cc3C2=O)cc1,?,0,0,0,20µM
CCCNC(=O)OC[C@@H]1O[C@H](CCO/N=C(\C)CCN2CCc3nc(CC)c(CC)cc3C2)C=C[C@@H]1Oc1ccc(OC)cc1,0[10 µM],-,-,-,0[10 µM]
CCOC(=O)C1(CCCc2ccccc2)CCN(C2CCSCC2)CC1,0,-,0,0,0
CN(C)P(=O)(Nc1cccc2ccccc12)Nc1cccc2ccccc12,-,0,0,0,-
Cc1csc(NC(=O)CSc2nnc(-c3cc(C)on3)o2)n1,14.1µM,-,0,0,14.1µM
Cc1ccc(OCC(=O)NNC(=S)NC(=O)C2CC2)c(C)c1,8.9µM,-,0,-,0
CN1C(=O)/C(=C/c2ccccc2OCc2ccccc2)NC1=S,7.1µM,0,0,0,?
CC(=O)N(C)c1ccc(NC(=O)/C=C/c2ccccc2Cl)cc1,1.1µM,0,0,0,18µM
Cn1c(=S)[nH]c2sc3c(c2c1=O)CCC(C(C)(C)C)C3 (stereo unspecified),0.32µM,-,20µM,-,1µM
C/C(=N\NC(=S)Nc1c(C)cccc1C)c1cc2ccccc2o1,1µM,-,?,0,7.1µM
COc1ccc(C2CC(c3ccccc3)Oc3cc(C)cc(C)c32)cc1 (stereo unspecified),0,-,-,-,0
Cc1cccc(NC(=S)N2CCCCCC2)c1,?,0,0,0,?
O=C(CC(=O)N/N=C/c1ccccc1O)NCc1cccnc1,?,0,0,-89.8,?
CO/N=C(\C)CCN1CCCCc2nc(C)c(C)cc21,0[10 µM],-,-,-,0[10 µM]
CCN1CCc2c(sc(NC(=O)c3cc4ccccc4cc3OC)c2C(N)=O)C1,4.5µM,0,?,0,5.6µM
O=C(NNC(=O)c1ccc(O)cc1O)c1ccc(Cl)cc1,0,0,0,0,0
COc1ccc(/C=N/Nc2nnc(Cc3ccccc3)c(=O)[nH]2)cc1OC,0,?,0,-66,0
COCCNc1c(-c2cc3ccc(C)c(C)c3[nH]c2=O)nc2ccccn12,?,0,0,0,0
O=C1CC(NS(=O)(=O)c2ccc(F)cc2)CN1c1ccc2c(c1)OCCO2 (stereo unspecified),-,0,0,0,-
COc1cc(/C=N/Nc2ncc(C(F)(F)F)cc2Cl)cc(OC)c1OC,?,-,0,0,20µM
Cc1ccc(NC(=O)CCC(=O)N/N=C/c2ccccc2O)cc1,4µM,-,0,0,11µM
S=C(NCCc1ccccc1)Nc1ccc(Cl)cc1Cl,3.98µM,0,?,0,15.8µM
SMILES,RORg inh,CtBP-E1A blk,p53 reactivation,Six1-Eya2 blk,VP16 counter
Cc1cccc(NC(=O)CSc2nnc(CNC(=O)c3cccs3)o2)c1C,0,0,0,0,0
Cc1cc(Nc2ccc3c(c2)OCCO3)c2cccc(C)c2n1,0,0,0,0,0
O=C(O)c1ccccc1C(=O)Nc1ccccn1,0[0.365 µM],0,?,0,-
Cc1nnc(SCC(=O)Nc2ncc(Cl)cc2Cl)n1Cc1ccccc1,4µM,0,0,0,?
COc1ccc(C(=O)O/N=C(/c2ccccc2)c2ccncc2)cc1,0,-,?,0,0
CSCC[C@H](NC(=O)OC(C)(C)C)C(=O)N/N=C/c1cccc2cccnc12,7.1µM,-75,0,?,16µM
Nc1nc(-c2cc(O)ccc2[N+](=O)[O-])cc(-c2ccccc2)c1[N+](=O)[O-],?,?,0,?,13µM
COc1ccc(-c2cc(C(=O)NNC(=S)NC(=O)c3c(-c4ccccc4)noc3C)[nH]n2)cc1,?,0,0,0,0
Cc1nc2nc(-c3ccc(F)cc3)cn2nc1C,?,-,0,0,?
O=C(c1sc2cc(Cl)ccc2c1Cl)N1CCN(CCc2ccccn2)CC1,0,0,0,0,0
O=C(Nc1cccc(Cl)c1)N(CCN1CCOCC1)Cc1ccccc1F,?,0,0,0,0
